Out of some 360,000 compounds screened, about 3,700 (1%) were called active. Inconclusive results (about 2%) are left out.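 Rule for the calls: active = normalized GFP-positive differentiation at or above the plate's own cutoff, the solvent-only control mean plus 3 SD; inconclusive = no clear call, values can overlap the other calls; inactive = the rest.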 Many of the other results were omitted from the sample, so actives are more common in it than they were.

This assay in a line: induction of myeloid progenitor differentiation, primary screen, cell-based, flow cytometry, MLPCN library (AID 624256).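 For GFP+ MAC1+ double positive: cells exposed to compound for four days before flow analysis.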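 For normalized GFP-positive differentiation: cells exposed to compound for four days before flow analysis; 0% = DMSO wells and 100% = fulvestrant positive control at 5 µM.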 To be noted: ER-HoxA9 myeloid progenitors, lysozyme-GFP differentiation, at 10 µM; GFP+ MAC1+ double positive: measured here: differentiation confirmed by MAC1 staining, stronger effect = higher value; normalized GFP-positive differentiation: stronger effect = higher value. (Flow cytometry measures light scatter and fluorescence of single cells or particles in a stream.)
For `CCOC(=O)CC(=O)CSc1nc(-c2ccccc2)cc(-c2ccc(Cl)cc2)c1C#N`, the GFP+ MAC1+ double positive was 26.9% and the normalized GFP-positive differentiation is 14.9% (active).
For `COc1c(C)cc(C(O)c2ncc(-c3cccc(C(F)(F)F)c3)[nH]2)cc1C` (centres undefined), the GFP+ MAC1+ double positive amounted to 1.2% and the call was inactive.
The matching figures for `COC(=O)C[C@@H]1C=C[C@@H](NS(=O)(=O)c2cccc(OC)c2)[C@@H](CO)O1`: 1.6% and “inactive”.
As to `COc1ccc(CN2CCC(C)(Oc3cccc(F)c3)C2)c2ccccc12` (centres undefined), the GFP+ MAC1+ double positive is 0.4% and the call was inactive.
As to `CC1CCCCN1C(=O)Cn1c(=O)oc2cc(S(=O)(=O)N3CCCCC3)ccc21` (centres undefined), the GFP+ MAC1+ double positive turned out to be 6.7% and the normalized GFP-positive differentiation is 53.2% (active).
Consider `Cn1cc(C2OC(=O)c3ccccc32)c2ccccc21` (centres undefined), for which the GFP+ MAC1+ double positive stood at 1.6% and the call was inactive.
As for `CNC(=S)NNC(=O)c1sccc1OCc1ccccc1`, the GFP+ MAC1+ double positive came to 2.8% and the normalized GFP-positive differentiation is 6.37% (active).
For `O=C(O)c1ccc(NN=CC2=C(N3CCOCC3)/C(=C/c3ccccc3)CC2)cc1`, the GFP+ MAC1+ double positive came to 0.1% and the compound was classed as inactive.
The matching figures for `COc1ccc(COC[C@H](CC(C)C)N2CCN(C(=O)c3cccc(C(F)(F)F)c3)CCC2=O)cc1`: 0.4% and “inactive”.
The matching figures for `CCOC(=O)C1=CCC(c2ccc(F)cc2)N(S(=O)(=O)c2ccc(C)cc2)C1` (centres undefined): 0.9% and “inactive”.
`CCCCC[C@H](C)N1C[C@@H](COCc2ccccc2)Oc2cc(N3CC[C@@H](N(C)C)C3)ccc2S1(=O)=O`: the GFP+ MAC1+ double positive came out at 1.2% and the outcome was inactive.
The matching figures for `O=C(NCc1ccc(F)cc1)c1cc(C2CCCCN2C(=O)c2ccccn2)on1` (centres undefined): 2.6% and “inactive”.
Take `CCN(CC)C(=O)CSC(Nc1cccc(F)c1)=C(C#N)C#N`: the GFP+ MAC1+ double positive was 2.2% and the normalized GFP-positive differentiation was 143% (active).
For the compound `CCCCC(=O)Nc1nc(C)c(-c2csc(Nc3ccc(Cl)cc3)n2)s1`, the GFP+ MAC1+ double positive was 0.8% and the compound was classed as inactive.
On to `CCCOC(=O)c1[nH]c2c(c1C)C(=O)CC(c1cc(OC)c(OC)c(OC)c1)C2` (centres undefined), for which the GFP+ MAC1+ double positive stood at 8.6% and the normalized GFP-positive differentiation is 37% (active).
Regarding `O=C1NC[C@H](CCCCN2C[C@H](Cc3ccccc3)N(Cc3ccccc3)C(=O)C2=O)N(CCc2ccc(O)cc2)C1=O`, the GFP+ MAC1+ double positive turned out to be 1% and the result was inactive.
The matching figures for `N#C/C(=C\c1ccc(N2CCOCC2)o1)C(=O)N1CCOCC1`: 0.4% and “inactive”.
The matching figures for `Cc1cc(NC(=O)CSc2nc3c(cc2C#N)CCCCC3)no1`: 0% and “inactive”.
Turning to `COc1cccc(CN(C)C(=O)CC[C@H]2O[C@@H](n3cnc4c(NC(=O)c5ccccc5)ncnc43)[C@H](O)[C@@H]2O)c1`, the GFP+ MAC1+ double positive was found to be 0.5% and the outcome was inactive.
In the same order, the values of `COC(=O)CCCCC1=CCC2C(=O)C=C(O)C2C1` (centres undefined) are 1.6% and “inactive”.
On to `O=C(c1cc(-c2ccco2)nc2ccccc12)N(Cc1nnc(-c2ccc(Cl)cc2)o1)C1CC1`, for which the GFP+ MAC1+ double positive is 1.9% and the normalized GFP-positive differentiation was 11.9% (active).
`CC1(C(=O)NCc2ccccc2)CSCC(=O)N1CCCn1ccnc1` (centres undefined): the GFP+ MAC1+ double positive amounted to 4.4% and the call was inactive.
In the same order, the values of `Cc1ccc(NC(=O)CCC(=O)c2ccc(Br)cc2)cc1` are 0.4% and “inactive”.
In the same order, the values of `c1ccc2c(c1)nnn2-c1ccncc1` are 0.8% and “inactive”.
The matching figures for `COC(=O)COc1ccc2c(c1C)O/C(=C\c1ccco1)C2=O`: 0.6% and “inactive”.
As for `CCc1ccc([C@@H]2CC(=O)[C@@H]3CN(S(=O)(=O)c4ccc(C)cc4)[C@H](c4ccc(Cl)cc4)C[C@@H]3N2S(=O)(=O)c2ccc(C)cc2)cc1`, the GFP+ MAC1+ double positive was 1.2% and the compound was called inactive.
The matching figures for `CCC(=O)N1Cc2cc(C(=O)NCc3cccc(F)c3)nc(-c3cccc(C4=CCCC4)c3)c2[C@H]1CCO`: 0.5% and “inactive”.
`N#CC1=C(N)Oc2c(ccc3cccnc23)C1c1ccncc1` (centres undefined): the GFP+ MAC1+ double positive is 0% and the outcome was inactive.
Take `COc1ccccc1CNC(=O)C1CCN(c2nc3ccccc3o2)CC1`: the GFP+ MAC1+ double positive amounted to 4.6% and the normalized GFP-positive differentiation was 9.06% (active).
Turning to `CCOC(=O)C1=C(CN2CCc3ccccc32)NC(=O)NC1c1cc(C)ccc1C` (centres undefined), the GFP+ MAC1+ double positive was 0.5% and the call was inactive.
In the same order, the values of `CC(C)CNC(=O)C1(C)CCCN1C(=O)CSc1ccccc1` (centres undefined) are 1.4% and “inactive”.
In the case of `CC(NC(=O)c1cccc(S(=O)(=O)N2CCc3ccccc3C2)c1)c1ccco1` (centres undefined), the GFP+ MAC1+ double positive amounted to 0.3% and the compound was called inactive.
Turning to `CC(=O)c1c(C)[nH]c(C(=O)NCCCN2CCCC2)c1C`, the GFP+ MAC1+ double positive amounted to 0.6% and the compound was called inactive.
In the same order, the values of `COC(=O)C[C@@H]1C=C[C@@H](NC(=O)c2ccc3c(c2)OCO3)[C@@H](CO)O1` are 3.1% and “inactive”.
The matching figures for `C[C@H](NC(=O)CC[C@H]1O[C@@H](n2ccc(=O)[nH]c2=O)[C@H](O)[C@@H]1O)c1cccc2ccccc12`: 1.1% and “inactive”.
The matching figures for `CCc1nc2ccc(C(=O)NC3CCN(Cc4ccccc4)CC3)cn2c1N(CC)CCOC`: 1.3% and “inactive”.
`Cc1ccc(S(=O)(=O)c2nc(NCCCn3ccnc3)sc2Cl)cc1`: the GFP+ MAC1+ double positive turned out to be 0.5% and the compound was classed as inactive.
Take `Cc1ccc(Nc2cc(C)nc3c(C)ccc([N+](=O)[O-])c23)cc1`: the GFP+ MAC1+ double positive is 8.4% and the normalized GFP-positive differentiation was 156% (active).
As for `CCOC(=O)c1c(-c2ccc(C)cc2)csc1/N=C(\C)C1=C(O)c2ccccc2C1=O`, the GFP+ MAC1+ double positive was found to be 10.3% and the normalized GFP-positive differentiation was 142% (active).
For the compound `O=c1c(F)cn(C2CCCO2)c(=O)n1Cc1ccccc1Cl` (centres undefined), the GFP+ MAC1+ double positive came out at 11.2% and the compound was classed as inactive.
Take `CCOC(=O)CNC(=O)c1nn(-c2cccc(OC)c2)c(=O)c2ccccc12`: the GFP+ MAC1+ double positive was 0.7% and the compound was called inactive.
Consider `CCCc1c(-c2ccccc2F)ncn1Cc1ccccc1OC`, for which the GFP+ MAC1+ double positive was found to be 1.4% and the result was inactive.

Values taken from PubChem BioAssay AID624256 (NMMLSC, 2012).
